Assay outcomes as filed in PubChem BioAssay.
This is a sample that favours compounds with a hit; in the whole collection about 6% have one here.
D1 ag = agonists of human D1 dopamine receptor. P21728. HEK293 T-REx D1 cells, calcium flux, agonist mode. activation, % at 2 µM. 360,000 tested, 1% active. AID 504660; in the data active = activation above about 30%; note: 0% is about no effect
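Inducible HEK293 T-REx D1 cells, force-coupled to calcium signalling, were plated at 4000 cells/well with tetracycline and held overnight at 30 C. After no-wash calcium dye loading, compound-evoked calcium rise over 180 s flagged agonists.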
D1 potentiator = human D1 dopamine receptor positive modulation. P21728. HEK293 TREx D1 cells, calcium flux, dopamine EC20 potentiation. potentiation, % at 10 µM. 360,000 tested, 0.036% active. AID 504651; in the data active = potentiation above about 30%; note: 0% is about no effect
D1 antag = blocks dopamine activation of the human D1 receptor | HEK293 TREx D1 cells, calcium flux, dopamine EC80; hits give low values | activity change, negative = inhibition, % at 10 µM | 360,000 tested, 3.2% active | AID 504652; in the data active = activity change below about -30%; note: % is set by controls: 0 for no effect and ±100 for the full control effect
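HEK293 T-REx cells expressing inducible, force-coupled D1 receptor; no-wash Ca dye, 30–90 min RT. Cmpd → 180 s read at 1 Hz → EC80 DA → 180 s read.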
D3 ag = agonists of human D3 dopamine receptor; P35462; AID 652048; D3R DiscoveRx beta-arrestin cells, luminescence, 90 min; 410,000 tested, 0.58% active; max activation, %; in the data active = max activation above about 30%; note: 0% is about no effect
Target sequence (P35462 whole entry, looked up): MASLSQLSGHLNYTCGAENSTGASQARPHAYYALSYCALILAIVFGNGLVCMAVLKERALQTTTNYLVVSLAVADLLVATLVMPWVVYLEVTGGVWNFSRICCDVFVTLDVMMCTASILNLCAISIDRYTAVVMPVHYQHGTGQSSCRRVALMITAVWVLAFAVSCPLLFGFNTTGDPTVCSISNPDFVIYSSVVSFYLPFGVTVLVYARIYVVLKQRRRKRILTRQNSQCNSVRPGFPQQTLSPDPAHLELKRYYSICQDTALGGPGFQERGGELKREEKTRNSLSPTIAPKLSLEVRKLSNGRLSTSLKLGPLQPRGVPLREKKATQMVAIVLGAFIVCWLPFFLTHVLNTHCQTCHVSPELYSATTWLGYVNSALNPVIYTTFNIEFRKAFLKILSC
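Agonist mode: compounds and dopamine controls were applied to plated cells for 90 min at 37 degrees C after an overnight attachment at 1500 cells/well. Luminescent read-out followed 30 - 60 minutes at room temperature with DiscoveRx detection reagent.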
BCR signal inh = inhibitors of chronic active B-cell receptor signaling; ABC-DLBCL IkBa-CBG/CBR reporter, luminescence ratio, 4 h; Potency, µM (series often up to 46.1 µM), for inactives: top-dose activity change, negative = inhibition, usual class: inhibitors; 340,000 tested, 0.05% active; AID 493014; active = well fitted inhibition curve with a large enough effect in the signal ratio, with a control signal flat, not every such curve was filed as active; inconclusive = small, poorly fitted or top-dose-only effect, or effect the other way, or a change in a side signal; the % refers to the signal ratio;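 note: potency is the fitted concentration of half-maximal effect; plate controls were basal doxycycline-induced cells for no effect and cells given 10 µM MG132 for full effect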
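Compounds up to 46 uM were incubated four hours with TMD8 cells whose green CBG68 luciferase is fused to IkappaBalpha; red CBR luminescence normalised the signal, and concentration-effect curves were fitted to fusion, red and ratio data.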
D3 antag = antagonists of human D3 dopamine receptor | P35462 | 360,000 tested, 2.5% active | max response, negative = inhibition, % | D3R cells, DiscoveRx beta-arrestin luminescence, antagonist mode; hits give low values; in the data active = max response below about -50%; inconclusive = no clear call, values can overlap the other calls; note: % is set by controls: 0 for no effect and ±100 for the full control effect
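Cells expressing the human receptor were seeded at 1500 cells/well, incubated overnight at 37 degrees C in 5% CO2, then exposed to library compounds with dopamine controls for 90 minutes at 37 degrees C before luminescent detection.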
Active calls of the source: *; u = inconclusive; x = not tested or not shown.

SMILES | D1 ag | D1 potentiator | D1 antag | D3 ag | BCR signal inh | D3 antag
Cc1noc(NS(=O)(=O)c2ccc(NC(=O)C(Cl)(Cl)Cl)cc2)c1C | 8.0 | -1.2 | 6.4 | 0.2 | 0.4% | -1.3
CCOc1cc(/C=C2\CN(C)C/C(=C\c3ccc(O)c(OCC)c3)C2=O)ccc1O | 5.7 | -5.5 | -15.7 | -12.1 | u | -51.8*
O=C(NC1CCN(C(=S)NCCc2ccccc2)CC1)C1CCCCC1 | 6.7 | -9.9 | -34.0* | 4.0 | -2.3% | 8.4
CCCCCCCCNS(=O)(=O)CCNCc1ccccc1OC | x | x | x | -14.2 | x | -51.3*
COc1ccc(C2CC(c3ccc(F)cc3)=NN2c2ccccc2)cc1OC (centres undefined) | 5.7 | 0.7 | -78.4* | 6.7 | -1.4% | 0.5
BrC(=C\c1ccccc1)/C=N/N1CCN(c2ccccn2)CC1 | 3.2 | -4.5 | -31.8* | -4.2 | u | -13.2
CCOC(=O)C1CCN(Cc2cnc(Oc3ccc(Cl)cc3C)s2)CC1 | x | x | x | -21.1 | u | -58.3*
CC(=O)Cc1nsc(NC(=O)c2ccc(F)cc2)n1 | 0.3 | -4.0 | -79.6* | -1.6 | 0.4% | -9.9
CCCCCCc1cc2cc(-c3nnc(-c4ccccc4OC)o3)c(=O)oc2cc1O | 303.2* | -8.7 | -9.1 | 36.8* | u | 71.9
COc1ccc2[nH]c3c(=O)n(CCCCC(=O)N4CCC(C(N)=O)CC4)c(=S)[nH]c3c2c1 | 2.5 | -0.1 | -35.6* | -4.5 | u | 52.1
FC(F)(F)c1ccccc1Cc1c(-c2ccc(Cl)cc2)nc2ccc(Cl)cn12 | x | x | x | 2.8 | x | 25.7
CN(C)c1ccc(/C=C2\CCC/C(=C\c3ccccc3)C2=O)cc1 | 90.8* | 0.5 | -18.9 | 7.7 | 3.9% | -2.7
O=C(CNC(=O)C(c1ccccc1)c1ccccc1)N/N=C/c1ccc(O)cc1O | 18.1 | 3.0 | 5.8 | 32.5* | u | 19.4
CCOc1ccc(-c2cc3nc(C4CCN(C(=O)OC(C)(C)C)CC4)c(C(=O)Nc4ccc(C)c(F)c4)cn3n2)cc1 | 3.1 | -1.1 | 16.9 | 13.6 | x | x
CC(C)C(=O)Nc1nnc(SCc2cc(=O)n3ccccc3n2)s1 | 3.1 | -1.4 | -3.3 | 0.5 | x | x
COc1ccccc1NC(=O)C(=O)N/N=C(\C)CC(=O)Nc1ccccn1 | 1.2 | -6.4 | -35.0* | 3.9 | u | 13.0
CCCn1c(SCC(=O)Nc2ccccc2-c2ccccc2)nnc1-c1ccoc1C | 0.2 | -2.2 | -23.6 | -0.7 | 1.3% | 5.9
CN(C)CC(=O)Nc1cc(C(F)(F)F)ccc1Cl | 3.6 | -0.1 | 3.5 | -11.6 | 25.3% | -58.2*
COc1ccc(NC(=O)C(c2ccc(C(F)(F)F)cc2)n2c(=O)c(-c3cc4ccccc4[nH]3)nc3ccccc32)cc1 (centres undefined) | x | x | x | 3.2 | x | 22.0
COc1ccc(N(C)S(=O)(=O)c2cccc(C(=O)NC3=NCCS3)c2)cc1 | 8.6 | -11.3 | -39.1* | -2.0 | 3.8% | -10.6
Cc1ccc(O)c(C(=O)c2cc(C#N)c(=O)n(Cc3ccccc3)c2)c1 | 5.6 | -1.9 | -0.3 | -1.6 | 5.6% | -3.8
Cc1c(C(=O)NCc2ccccc2)sc2nc3n(c(=O)c12)CCCCC3 | 45.0* | -1.2 | 0.2 | 3.5 | x | x
O=C(Nc1ccc(F)cc1F)c1cc2nc3c(c(C(F)(F)F)n2n1)CCCC3 | 0.4 | -3.6 | -33.3* | 22.5 | 2.6% | 8.0
Cc1cc(NC(=O)CSCC(=O)Nc2cc(C(F)(F)F)ccc2N2CCOCC2)no1 | 0.0 | -0.5 | -13.1 | -8.6 | 5.8% | -22.9
Cc1ccc(C(C)(C)C)cc1S(=O)(=O)Nc1cccc(C(=O)N2CCN(c3ccccn3)CC2)c1 | 33.3* | 2.7 | 2.9 | 5.8 | u | 15.8
SMILES | D1 ag | D1 potentiator | D1 antag | D3 ag | BCR signal inh | D3 antag
O=C(COc1ccccc1Cl)Nc1ccc(N2CCCC2)cc1 | 0.8 | -2.1 | -29.1 | 4.0 | u | 3.1
CC(=O)N1CCOc2cc(S(=O)(=O)NC(C)c3ccccc3)c(Cl)cc21 (centres undefined) | 6.6 | -9.2 | -0.3 | -14.9 | 4.4% | -61.1*
CC(Sc1oc(-c2cccs2)nc1S(=O)(=O)c1ccccc1)c1ccccc1 (centres undefined) | 4.4 | 0.8 | 8.8 | 1.1 | x | x
COc1ccccc1CNC(=O)C(Cc1ccccc1)NS(=O)(=O)c1ccc2c(c1)CCN2C(C)=O (centres undefined) | 4.4 | 0.6 | 5.5 | 1.1 | x | x
O=C(c1ccccc1)c1ccc(OCCOCCN2CCN(Cc3ccccc3)CC2)cc1 | 28.9 | -10.3 | -33.2* | -16.0 | u | u
Cn1c(=O)[nH]c(=O)c2c1nc1n2CCN1c1ccccc1 | -0.1 | -2.2 | 12.2 | 44.6* | x | x
CN(C)c1ccc(CNCCC(Cc2ccccc2)c2ccco2)cc1 (centres undefined) | 47.5* | -7.0 | 11.3 | -12.5 | u | 6.9
CC(=O)c1ccc(NC(=O)CCSCCC(=O)Nc2ccc(C(C)=O)cc2)cc1 | 2.8 | -0.8 | 2.7 | -0.8 | -0.3% | 4.4
Cc1c(C(C)C)c(=O)n(-c2ccc(S(=O)(=O)NC3CCCCC3)cc2)n1C | 3.6 | -4.1 | -52.2* | 1.4 | u | -10.7
Cc1[nH]c(C)c(S(=O)(=O)Nc2ccc(OC(F)(F)F)cc2)c1C(=O)N1CCCCC1 | 1.8 | 10.8 | -2.0 | -8.7 | -22.7% | -90.6*
COc1ccccc1CNC(=O)Nc1nc(C(N)Cc2ccc(Cl)cc2)cs1 (centres undefined) | x | x | x | 3.2 | x | 11.2
CCn1cc(CN2CCCC(C(=O)Nc3cccc(-n4cccn4)c3)C2)cn1 (centres undefined) | x | x | x | 1.6 | x | 13.9
Cc1ccc(C(=O)CSc2nnc(-c3ccco3)n2C)cc1 | 0.5 | 1.8 | -0.1 | -10.3 | 9.5% | -7.6
CCCc1cc(NCCCCO)n2c(nc3ccccc32)c1C#N | 7.6 | 0.5 | -35.9* | 3.8 | u | 9.0
O=C(c1ccccc1)N1CCN(CCc2ccccc2)CC1 | 20.3 | -0.1 | 1.9 | -19.4 | 2.3% | -5.9
CC1=C(C)/C(=N\OS(=O)(=O)c2ccc(C)cc2)C=CC1=O | 2.9 | -3.0 | -16.2 | -3.2 | u | -104.1*
C[C@H](NC(=O)c1nc[nH]c1C(=O)N[C@@H](Cc1ccccc1)C(=O)OCc1ccccc1)C(=O)OCc1ccccc1 | 17.5 | -1.3 | -30.9* | 7.8 | 3.4% | -28.5
O=C(Nc1ccc(NC(=O)c2cccs2)cc1)c1ccccc1 | 3.8 | -1.9 | -5.6 | 10.4 | 13.3% | -8.6
O=c1cc(-c2ccc([N+](=O)[O-])cc2)c2cc3c(cc2[nH]1)OCCO3 | 2.2 | -11.3 | -19.7 | 36.3* | -0.6% | 21.4
O=C1CN(C(=O)COC(=O)c2cccc(S(=O)(=O)NCc3ccccc3)c2)c2ccccc2N1 | 10.0 | -2.6 | 1.3 | -1.9 | u | -4.5
CCOC(=O)C1=C(CC)OC(N)=C(C#N)C1c1ccc(OC)c(C)c1OC (centres undefined) | 25.9 | -2.0 | -7.5 | 1.0 | u | -3.8
Cc1cc(Cl)ccc1NC(=O)CN1CCCC1 | 1.7 | -0.4 | -21.6 | -22.9 | 4.3% | 4.4
